HCT116 PTEN-null – suppresses growth of cells with PTEN deletion | HCT116 PTEN-null viability, CellTiter-Glo, 60 h; hits give low values | viability, % at 10 µM | 140,000 tested, 1.2% active;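 active = viability at or below a set limit, 4 SD under the median of all tested compounds, cut at about 3.7% in these data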;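 also: PTEN knockout HCT116 line with beta catenin targeted HCT116 as companion control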
HCT116 bCat-KO – beta-catenin-lacking colon tumor cell growth suppression | 140,000 tested, 1.5% active | HCT116 beta-catenin knockout viability, CellTiter-Glo, 60 h; hits give low values | viability, % at 10 µM;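 active = viability at or under a set limit, the compound median less 4 SD, cut at about 6% in these data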;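 also: 0% = Hyamine 1622 control at 20 µM and 100% = untreated cell control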
hDAT+cocaine – changed human dopamine transporter uptake under cocaine IC80. LLC-PK1 hDAT cells, [14C]-dopamine uptake with cocaine IC80; actives deviate in either direction. B-score at 10 µM. 110,000 tested, 1.3% active;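 active = Z score or B-score, a plate-position-corrected score, falls beyond the plate's 99.7% confidence bounds, in either direction; inactive = both scores lie inside the 99.7% bounds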;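 also: scored against the spread of the other compound wells on the same plate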
Target sequence (Q01959 whole entry, looked up): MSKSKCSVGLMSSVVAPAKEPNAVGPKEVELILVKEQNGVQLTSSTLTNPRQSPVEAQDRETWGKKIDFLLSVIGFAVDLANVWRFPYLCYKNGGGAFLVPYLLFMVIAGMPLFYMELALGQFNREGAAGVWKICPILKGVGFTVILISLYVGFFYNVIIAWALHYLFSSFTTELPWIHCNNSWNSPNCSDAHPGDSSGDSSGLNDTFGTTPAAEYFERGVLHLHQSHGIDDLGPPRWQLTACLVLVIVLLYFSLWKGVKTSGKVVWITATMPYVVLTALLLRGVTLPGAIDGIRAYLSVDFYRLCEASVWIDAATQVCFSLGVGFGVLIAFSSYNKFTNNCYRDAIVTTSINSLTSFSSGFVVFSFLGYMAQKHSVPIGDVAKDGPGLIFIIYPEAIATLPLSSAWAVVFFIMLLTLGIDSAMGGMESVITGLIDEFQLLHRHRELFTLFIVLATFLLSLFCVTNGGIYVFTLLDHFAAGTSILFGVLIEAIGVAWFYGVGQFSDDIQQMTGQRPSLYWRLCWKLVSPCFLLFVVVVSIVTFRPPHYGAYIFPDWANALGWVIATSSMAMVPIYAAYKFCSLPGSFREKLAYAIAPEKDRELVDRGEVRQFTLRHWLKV
WT yeast gro inh – growth inhibition of WT yeast, mitochondrial fusion screen; mitochondrial fusion phenotypic screen, WT strain; inhibition, % at 10 µM; 190,000 tested, 2.1% active; AID 1362; in the data active = inhibition above about 58%; tested in S. cerevisiae
* hit, by the source's call; · = no result given. An excerpt weighted towards active compounds, which were near 3.6% of everything screened.

SMILES | HCT116 PTEN-null | HCT116 bCat-KO | hDAT+cocaine | WT yeast gro inh
O=C(COC(=O)c1ccccc1C(=O)c1ccc(Cl)c([N+](=O)[O-])c1)NC1CCCCCC1 | 94 | 80 | -0.58 | 78*
COC(=O)[C@@]1(Cc2ccccc2)[C@@H]2C(=CC(=O)[C@H]2CC(=O)C(=O)N(C)C)CN1C(=O)c1ccccc1 | 1.7* | 2.4* | -0.31 | -6
S=C(Nc1cccc(Cl)c1)N(CCCN1CCCC1)Cc1cccn1Cc1ccc(Cl)cc1 | · | · | · | 81*
COc1cc(NCCC(=O)c2cccs2)c(OC)cc1Cl | · | · | · | 0
O=C(CCc1c[nH]c2ccccc12)N/N=C/c1ccc2c(c1)OCO2 | · | · | · | -30
O=C(O)C1Cc2[nH]cnc2C(c2ccccc2O)N1 (centres undefined) | 90 | 80 | · | -2
CC1CCCC(C)N1C(=O)c1cccc2c1-c1ccccc1/C2=N/O (centres undefined) | 82 | 71 | 4* | 15
C=CCn1c(=NC(=O)c2ccccc2[N+](=O)[O-])sc2cc(S(C)(=O)=O)ccc21 | 62 | 77 | · | -9
CC(C)C(c1nnnn1C1CCCC1)N(C)C1CCCCC1 (centres undefined) | 82 | 81 | 0.056 | -2
COc1ccc(Oc2c(Cl)cnn(-c3ccc(Cl)c(Cl)c3)c2=O)cc1 | 0.7* | 1.0* | 0.055 | 2
O=C(N[C@@H](Cc1ccccc1)C(=O)OCc1ccccc1)c1nc[nH]c1C(=O)NCc1ccccc1 | · | · | 1.6* | -5
CCOC(=O)c1c(CN2CCOCC2)n(-c2ccccc2)c2cc(Br)c(O)cc12 | 54 | 74 | 2.5 | 15
Clc1ccc(-c2nnc(-c3ccc(Br)cc3)c(N3CCSCC3)n2)cc1 | 61 | 67 | -0.093 | 13
CCc1nnc(NC(=O)c2cc3ccccc3oc2=O)s1 | 89 | 92 | -8.9* | -6
CCOC(=O)c1cnc(-n2nc(C)cc2C)nc1NCc1ccc2c(c1)OCO2 | 87 | 79 | -7* | 45
Cc1nc2ncc(Br)cc2[nH]1 | 104 | 94 | · | -7
O=C(Nc1ccc(Cl)cc1)C1=Cc2cc(Cl)ccc2OC1 | 92 | 98 | -0.0018 | -5
CCOc1ccc(NC(C)c2cc(Cl)ccc2O)cc1 (centres undefined) | 90 | 95 | -0.68 | 7
CC(CNC(=O)COc1ccccc1)OC(=O)Nc1ccc(Cl)c(Cl)c1 (centres undefined) | 77 | 73 | · | 82*
CCN(CC)c1ccc(NC(=O)CN2CCN(CC(=O)Nc3ccccc3F)CC2)cc1 | 92 | 96 | 2.5* | 21
CN(CCNC(=O)c1cc2c(=O)n(C)c3ccccc3c2n1C)Cc1ccccc1 | 3.3* | 2.4* | 0.98 | 16
CC(=O)NCCOc1nc(N2CCCCC2)nc(N2CCCCC2)n1 | · | · | · | -14
CCOC(=O)C1=C(C)NC(SC(C)=O)=NC1c1ccc(OC(C)=O)c(OC)c1 (centres undefined) | 101 | 93 | 1.2 | 76*
CCOC(=O)c1cc(-c2ccc(F)cc2)n(CC(=O)NCc2cccnc2)c1C | · | · | · | -7
COc1ccc2c3c(c(=O)oc2c1OCC(=O)O)CCCC3 | 109 | 95 | · | 13
SMILES | HCT116 PTEN-null | HCT116 bCat-KO | hDAT+cocaine | WT yeast gro inh
C/C(=N\NC(=O)c1c(Br)c(C)nn1C)c1ccc(NC(=O)C(C)Oc2ccc(Cl)cc2C)cc1 (centres undefined) | 1.4* | 0.9* | -0.23 | 13
Cc1[nH]nc(-c2ccc(O)cc2O)c1Oc1ccccc1 | 72 | 74 | 1.3 | -12
O=S(=O)(O)c1ccc(N2N=C(c3ccccc3)CC2c2ccccc2)cc1 (centres undefined) | · | · | · | -10
CN(C)c1ccc(/C=C/c2ccc3c4ccccc4ccc3[n+]2-c2ccccc2)cc1 | · | · | · | 88
COc1ccc(CN2CCNC(=O)C2CC(=O)NCCc2c[nH]c3ccccc23)c(OC)c1 (centres undefined) | · | · | · | -3
O=C(/C=C/c1ccc(Br)cc1)NC(=S)N1CCOCC1 | · | · | · | -12
O=C(O)c1ccc(COc2ccc3ccccc3c2/C=C2/NC(=O)N(c3ccccc3)C2=O)cc1 | 80 | 71 | 0.2 | 7
O=C(Nc1cc(Cl)cc(Cl)c1)C(c1ccccc1)N1CCCCC1 (centres undefined) | 42 | 48 | · | 66*
COc1ccc(-c2n[nH]c(C)c2-c2ccc(Cl)cc2)c(O)c1 | 19 | 11 | 0.26 | 49
Cn1cc(C(=O)c2ccccc2)cc1-c1nc2ccccc2n1C | 61 | 72 | 2.6* | 1
c1cc2c(cc1C1CCCCC1)c1c3n2CCN=C3CCC1 | 10 | 2.1* | 0.6 | 93*
CCCCN(C(=S)Nc1cccc(C)c1C)c1c(N)n(CCC)c(=O)[nH]c1=O | · | · | · | -5
CCCCC(=O)N/N=C(C)/C=C/c1ccccc1F | · | · | · | 5
CCc1ccc(OCC(O)CN2CCC(CN3C(=O)c4cccc5cccc(c45)C3=O)CC2)cc1 (centres undefined) | 1.2* | 1.1* | · | 81
Cc1cc(CN(C)Cc2c(C(=O)N3CCCCCCC3)nc3ccc(Cl)cn23)n[nH]1 | · | · | · | 13
O=S(=O)(c1ccc(Cl)c(NC(=S)Nc2ccccc2N2CCOCC2)c1)N1CCOCC1 | 94 | 92 | · | 10
Clc1ccc2c(c1)C(N1CCNCC1)Cc1ccccc1S2 (centres undefined) | 1.7* | 1.5* | 0.45 | 90
CCOc1ccc(/C=C/C(=O)c2cc(Br)ccc(=O)c2O)cc1 | 9 | 9 | · | -29
Cc1cccc(N2CCN(C(=O)c3c(C)nn(Cc4ccccc4Cl)c3C)CC2)c1C | 43 | 55 | -0.22 | 60*
Cc1ccc(-c2c(C(=O)N(C)Cc3ccccc3)oc(=O)c3ccccc23)cc1 | 70 | 73 | · | 67*
O=C(NCCN1CCCC1)c1ccc2c(=O)n(CCc3ccccc3)c(=O)[nH]c2c1 | 58 | 56 | -8.2* | -9
C=CCN1C(=NC(=O)CC)SC2CS(=O)(=O)CC21 (centres undefined) | 98 | 88 | -1.2 | 7
O=C(NCc1ccccn1)c1c(O)c2cccc3c2n(c1=O)CC3 | 0.6* | 0.9* | 0.4 | 1
O=C(Nc1cc2nn(-c3ccccc3)nc2cc1Cl)c1ccco1 | 3.4* | 1.7* | -1.6 | 2
O=C(Cn1c2ccccc2c(=O)c2ccccc21)N/N=C/c1cc([N+](=O)[O-])ccc1N1CCCCCC1 | 10 | 11 | -0.094 | -9
SMILES | HCT116 PTEN-null | HCT116 bCat-KO | hDAT+cocaine | WT yeast gro inh
Cc1ccc(C)c(OCC(=O)N/N=C/c2c(C)nn(-c3ccccc3)c2Cl)c1C | 1.8* | 2.1* | · | 1
CCN1CCN(c2ccc(NC(=O)c3cccc(F)c3)cc2Cl)CC1 | · | · | · | -9
COc1c(Cl)cnn(-c2ccc(C)cc2)c1=O | 1.1* | 1.2* | -0.85 | -19
Cc1ccc(S(=O)(=O)N2CCN(c3ccnc4cc(Cl)ccc34)CC2)cc1 | · | · | · | 65*
C[C@@H]1CC=C[C@H]2[C@H]1C(=O)N(Cc1ccccc1)[C@H]2c1cccc([N+](=O)[O-])c1 | · | · | -0.43 | ·
COc1cc(C2Nc3ccccc3C(=O)N2c2ccccc2OC)ccc1O (centres undefined) | 94 | 114 | -0.71 | -27
O=C(NNC(=S)NC(=O)C12CC3CC(CC(C3)C1)C2)c1ccncc1 | 16 | 17 | 0.16 | 80*
Cc1cccc(N2C(=O)C(Oc3ccc(Cl)cc3Cl)C2C=O)c1C (centres undefined) | 4 | 5.2* | · | 75*
COC(=O)Nc1snnc1C | 99 | 94 | -0.82 | 63*
CC(C)(C)CC(C)(C)NC(=O)CSCC(=O)Nc1ccc2ccccc2c1 | 71 | 79 | 0.16 | 68*
Cc1cccc(N/N=C(\C=N\N)C(=O)c2ccc(Br)cc2)c1 | · | · | · | 77*
Cc1ncoc1C(=O)N1CCCC(C(=O)c2ccc(-c3ccccc3)cc2)C1 (centres undefined) | · | · | · | 68*
